Source: PubChem BioAssay AID1159580 (chemical genetic matrix, 2015)
Values joined by “and” are separate entries in the source; they are usually repeats but may differ in a detail not shown here. Identical values can stand only once. About 2,000 (36%) of roughly 5,500 compounds were called active. Roughly 18% stayed inconclusive and do not appear here. Rule as the data show it: active = normalized growth mostly below about 0.91 (no sharp cut-off); inconclusive = no clear call, values can overlap the other calls; inactive = mostly above about 0.92. The list shows a part of the results.

Assay: chemical genetic growth profiling, strain panel (AID 1159580);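 also: tested at 20 µM; growth read once vehicle control cultures reached saturation at 30 °C; 1 = growth at the plate median or of vehicle wells; lower values mean less growth of the strain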
Details: S. cerevisiae deletion strains, growth OD

Measured: normalized growth

C/C=C(\C)C(=O)O[C@@H]1c2c(ccc3ccc(=O)oc23)OC(C)(C)[C@@H]1OC(C)=O
inactive: locus YAL013W, strain DEP1, hits give low values 1.01 | locus YAL021C, strain ccr4, hits give low values 1.01 | locus YAL026C, strain drs2, hits give low values 0.989 | locus YAL030W, strain snc1, hits give low values 0.996 | locus YBL061C, strain skt5, hits give low values 0.994 | locus YBR009C, strain hhf1, hits give low values 1.03 | locus YBR021W, strain FUR4, hits give low values 1.03 | locus YBR023C, strain chs3, hits give low values 0.987 | locus YBR171W, strain sec66, hits give low values 0.98 | locus YBR229C, strain ROT2, hits give low values 0.995 | locus YBR231C, strain swc5, hits give low values 1 | locus YBR279W, strain paf1, hits give low values 1.01 | locus YCL011C, strain gbp2, hits give low values 1.01 | locus YCL016C, strain dcc1, hits give low values 0.993 | locus YCL029C, strain bik1, hits give low values 1.03 | locus YCL061C, strain MRC1, hits give low values 0.985 | locus YCL069W, strain vba3, hits give low values 1.01 | locus YCR088W, strain abp1, hits give low values 0.996 | locus YDL005C, strain med2, hits give low values 0.981 | locus YDL035C, strain GPR1, hits give low values 0.995 | locus YDL040C, strain nat1, hits give low values 0.998 | locus YDL074C, strain BRE1, hits give low values 1 | locus YDL101C, strain DUN1, hits give low values 1.01 | locus YDL134C, strain PPH21, hits give low values 0.974 | locus YDL185W, strain tfp1, hits give low values 1.02 | locus YDL192W, strain arf1, hits give low values 0.992 | locus YDR001C, strain nth1, hits give low values 1.01 | locus YDR069C, strain doa4, hits give low values 1 | locus YDR101C, strain arx1, hits give low values 1.03 | locus YDR150W, strain NUM1, hits give low values 0.997 | locus YDR159W, strain sac3, hits give low values 0.989 | locus YDR162C, strain NBP2, hits give low values 0.983 | locus YDR195W, strain ref2 1.06 | locus YDR297W, strain sur2, hits give low values 0.995 | locus YDR318W, strain mcm21, hits give low values 0.974 | locus YDR334W, strain swr1, hits give low values 1 | locus YDR335W, strain msn5, hits give low values 1.02 | locus YDR388W, hits give low values 1 | locus YDR392W, strain spt3, hits give low values 0.762 | locus YDR502C, strain sam2, hits give low values 0.991 | locus YEL003W, strain gim4, hits give low values 1.01 | locus YEL037C, strain rad23, hits give low values 1.01 | locus YEL061C, strain CIN8 (second series), hits give low values 1 | locus YEL061C, strain CIN8, hits give low values 0.991 | locus YER015W, strain faa2, hits give low values 1.01 | locus YER016W, strain bim1, hits give low values 0.993 | locus YER110C, hits give low values 1.01 | locus YER111C, strain swi4, hits give low values 0.994 | locus YER155C, strain BEM2 (second series), hits give low values 1.03 | locus YER155C, strain BEM2, hits give low values 1.01 | locus YER167W, strain BCK2, hits give low values 0.997 | locus YFR010W, strain ubp6, hits give low values 1.02 | locus YGL078C, strain dbp3, hits give low values 1 | locus YGL086W, strain mad1, hits give low values 1.05 | locus YGL167C, strain pmr1, hits give low values 0.984 | locus YGL173C, strain kem1, hits give low values 0.991 | locus YGL227W, strain vid30, hits give low values 0.991 | locus YGL240W, strain doc1, hits give low values 0.985 | locus YGL248W, strain PDE1, hits give low values 0.993 | locus YGL253W, strain hxk2, hits give low values 0.963 | locus YGR078C, strain PAC10, hits give low values 1 | locus YGR135W, strain pre9, hits give low values 0.987 | locus YGR252W, strain gcn5, hits give low values 1 | locus YHR013C, strain ard1, hits give low values 0.971 | locus YHR027C, strain rpn1, hits give low values 1 | locus YHR030C, strain SLT2, hits give low values 0.996 and 0.998 | locus YHR079C, strain IRE1 (second series), hits give low values 0.998 | locus YHR079C, strain IRE1, hits give low values 1.01 | locus YHR094C, strain hxt1, hits give low values 1 | locus YHR129C, strain ARP1, hits give low values 1 | locus YHR142W, strain chs7, hits give low values 0.987 | locus YHR200W, strain rpn10, hits give low values 1.02 | locus YIL066C, strain RNR3, hits give low values 0.992 | locus YIL073C, strain SPO22, hits give low values 0.989 | locus YIL125W, strain kgd1, hits give low values 1.01 | locus YIR030C, strain dcg1, hits give low values 0.994 | locus YJL092W, strain hpr5, hits give low values 0.99 | locus YJL095W, strain BCK1 (second series), hits give low values 0.994 | locus YJL095W, strain BCK1, hits give low values 0.956 and 1.05 | locus YJL115W, strain asf1, hits give low values 0.995 | locus YJL129C, strain trk1, hits give low values 0.953 | locus YJL134W, strain LCB3, hits give low values 0.996 | locus YJL154C, strain vps35, hits give low values 1.01 | locus YJL164C, strain tpk1, hits give low values 1 | locus YJL166W, strain qcr8, hits give low values 0.968 | locus YJL168C, strain set2, hits give low values 1.01 | locus YJL187C, strain SWE1 (second series), hits give low values 1 | locus YJL187C, strain SWE1, hits give low values 0.991 | locus YJR043C, strain POL32, hits give low values 1.02 | locus YJR066W, strain TOR1, hits give low values 0.958 | locus YJR075W, strain HOC1, hits give low values 0.993 | locus YKL009W, strain mrt4, hits give low values 0.997 | locus YKL068W, hits give low values 1.01 | locus YKL085W, strain MDH1 (second series), hits give low values 0.991 | locus YKL085W, strain MDH1, hits give low values 0.991 | locus YKL160W, strain elf1, hits give low values 0.939 | locus YKR001C, strain vps1, hits give low values 1.02 | locus YKR026C, strain gcn3, hits give low values 0.996 | locus YKR091W, strain srl3, hits give low values 0.996 | locus YLL001W, strain dnm1, hits give low values 0.972 | locus YLL026W, hits give low values 0.992 | locus YLL041C, strain sdh2, hits give low values 0.998 | locus YLR027C, strain aat2, hits give low values 0.992 | locus YLR039C, strain RIC1, hits give low values 0.946 | locus YLR058C, strain SHM2, hits give low values 0.995 | locus YLR102C, strain apc9, hits give low values 1.01 | locus YLR113W, strain HOG1, hits give low values 1.01 | locus YLR221C, strain rsa3, hits give low values 0.971 | locus YLR258W, strain gsy2, hits give low values 0.997 | locus YLR262C, strain YPT6, hits give low values 0.913 | locus YLR268W, strain sec22, hits give low values 1.02 | locus YLR320W, strain mms22, hits give low values 0.943 | locus YLR330W, strain CHS5, hits give low values 1.01 | locus YLR342W, strain FKS1 (second series), hits give low values 1.01 | locus YLR342W, strain FKS1, hits give low values 0.998 | locus YLR357W, strain rsc2, hits give low values 1.04 | locus YLR370C, strain arc18, hits give low values 0.996 | locus YLR371W, strain rom2, hits give low values 1.02 | locus YLR384C, strain iki3, hits give low values 0.988 | locus YLR418C, strain cdc73, hits give low values 0.97 | locus YML016C, strain PPZ1, hits give low values 0.995 | locus YML032C, strain rad52, hits give low values 0.99 | locus YML120C, strain ndi1, hits give low values 0.993 | locus YML124C, strain tub3, hits give low values 0.988 | locus YMR058W, strain fet3, hits give low values 1 | locus YMR078C, strain ctf18, hits give low values 1 | locus YMR125W, strain sto1, hits give low values 0.967 | locus YMR129W, hits give low values 0.992 | locus YMR205C, strain PFK2, hits give low values 0.919 | locus YMR223W, strain ubp8, hits give low values 0.979 | locus YMR231W, strain pep5, hits give low values 0.998 | locus YMR307W, strain GAS1, hits give low values 0.929 | locus YNL067W, strain RPL9B, hits give low values 0.997 | locus YNL071W, strain lat1, hits give low values 0.963 | locus YNL153C, strain GIM3, hits give low values 1.02 | locus YNL183C, strain NPR1, hits give low values 0.996 | locus YNL209W, strain ssb2, hits give low values 1 | locus YNL233W, strain BNI4, hits give low values 1.02 | locus YNL248C, strain rpa49, hits give low values 0.956 | locus YNL250W, strain rad50, hits give low values 1.02 | locus YNL271C, strain bni1, hits give low values 1 | locus YNL298W, strain CLA4, hits give low values 1.01 | locus YNL307C, strain MCK1, hits give low values 1 | locus YNL322C, strain KRE1 (second series), hits give low values 0.991 | locus YNR049C, strain mso1, hits give low values 0.992 | locus YNR052C, strain pop2, hits give low values 0.995 | locus YOL006C, strain TOP1, hits give low values 1.04 | locus YOL012C, strain htz1 1.21 | locus YOL147C, strain pex11, hits give low values 0.996 | locus YOR001W, strain rrp6, hits give low values 1.02 | locus YOR061W, strain CKA2, hits give low values 0.99 | locus YOR069W, strain VPS5, hits give low values 0.995 | locus YOR070C, strain gyp1, hits give low values 0.999 | locus YOR080W, strain dia2, hits give low values 1.01 | locus YOR083W, strain WHI5, hits give low values 0.953 | locus YOR106W, strain vam3, hits give low values 0.977 | locus YOR136W, strain idh2, hits give low values 1.03 | locus YOR144C, strain elg1, hits give low values 1.01 | locus YOR184W, strain ser1, hits give low values 0.959 | locus YOR231W, strain MKK1, hits give low values 0.991 | locus YOR265W, strain rbl2, hits give low values 0.991 | locus YOR270C, strain vph1, hits give low values 0.912 | locus YOR290C, strain snf2, hits give low values 0.972 | locus YOR316C, strain cot1, hits give low values 0.999 | locus YPL051W, strain arl3, hits give low values 0.96 | locus YPL055C, strain LGE1, hits give low values 1 | locus YPL078C, strain atp4, hits give low values 0.972 | locus YPL106C, strain sse1, hits give low values 1.04 | locus YPL240C, strain hsp82, hits give low values 1 | locus YPL241C, strain CIN2, hits give low values 0.986 | locus YPL256C, strain CLN2, hits give low values 0.99 | locus YPR119W, strain clb2, hits give low values 0.993 | locus YPR141C, strain kar3, hits give low values 1.01 | locus YPR163C, strain tif3, hits give low values 0.996 | locus YPR167C, strain met16, hits give low values 0.99 | strain wtn01, hits give low values 1.05
active: locus YDR137W, strain rgp1, hits give low values 0.842 | locus YLR262C, strain YPT6 (second series), hits give low values 0.846
